# High-throughput results as filed in PubChem BioAssay.
# A selection: hits, their analogues and other compounds. The true share with any hit is near 0.5%.
# E coli growth-1 = E. coli V3065 growth inhibition, primary screen, counter-screen for AddAB inhibitor project, absorbance, OD600; AID 449728, 2010; 330,000 compounds, 0.27% hits; inhibition, % at 11.9 µM; 18 h;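 active means inhibition above the campaign's mean inhibition across all tested compounds plus 3 SD, cut at about 9.9% in these data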;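 further: uninfected addAB+ strain grown without phage in ampicillin broth; 0% = DMSO wells and 100% = ciprofloxacin 0.95 µg/ml wells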
# AddAB inh = growth inhibition of E. coli expressing H. pylori AddAB, primary screen, AddAB inhibitor project, absorbance | inhibition, % at 11.9 µM | AID 435030, 2010 | 330,000 compounds, 0.29% hits; in the data active means inhibition above about 12%;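 further: 0% = vehicle wells of infected cells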
# E coli growth-2 = E. coli growth inhibition, primary screen, OD600; Escherichia coli growth, 23 h; hits give low values; OD600 absorbance (concentration not given with the values); 330,000 compounds, 0.21% hits; AID 1053175, 2014;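 active means OD600 absorbance below the run mean of sample wells minus 3.6 SD, in any replicate, cut at about 0.56 in these data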
# phage Ecoli inh = growth loss of phage-infected E. coli, primary screen, RecBCD inhibitor project, absorbance, with phage, HTS | inhibition, % at 11.9 µM | 360,000 compounds, 0.26% hits; in the data active means inhibition above about 11%
# Tat transport = E. coli Tat export inhibitors, primary screen, MC4100, TorA-mCherry reporter, fluorescence, single point | inhibition, % at 10 µM | 340,000 compounds, 0.036% hits;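 active means mean replicate inhibition at least 50% and at least half of replicates individually reaching 50%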;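 further: exported cargo escapes ClpAP degradation while cytoplasmic cargo is degraded and loses fluorescence; 0% = median of neutral control wells and 100% = median of NaSCN control wells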
# AddAB conf = growth loss of phage-infected E. coli expressing H. pylori AddAB, confirmation, AddAB inhibitor project, absorbance, E. coli V3065, T4 phage, triplicate | AID 488942, 2010 | 880 compounds, 64% hits | OD; T4 phage with gene 2 nonsense mutations | shares compounds with AddAB inh | inhibition, % at 11.9 µM;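 active means mean inhibition above a set limit taken from the earlier primary screen, cut at about 13% in these data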;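 further: higher means less bacterial growth since AddAB block lets phage replicate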
# RecBCD counter = growth loss of RecBCD+ E. coli with mutant T4 phage, counter-screen for AddAB inhibitor project, absorbance, V66 E. coli | shares compounds with AddAB inh | OD growth | inhibition, % at 11.9 µM | 880 compounds, 73% hits | AID 488955, 2010;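 active means mean inhibition above the mean of solvent-only control wells plus 3 SD, cut at about 4% in these data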;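 further: optical density read after an 18 h incubation at 37 °C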
# bact viab count = bacterial viability inhibition counter-screen, confirmation, counter-screen for AddAB inhibitor project, absorbance. shares compounds with AddAB inh. absorbance (AddAB counterscreen). inhibition, % at 11.9 µM. 880 compounds, 35% hits. AID 488956, 2010; in the data active means inhibition above about 25%
# RecBCD conf = growth loss of phage-infected RecBCD+ E. coli, confirmation, RecBCD inhibitor project, absorbance, E. coli V66, T4 gene 2 phage; shares compounds with phage Ecoli inh; E. coli V66 + T4 2- phage, growth OD; inhibition, % at 11.9 µM; 890 compounds, 45% hits;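 active means mean inhibition over triplicates exceeding the hit threshold derived in the original primary screen, cut at about 11% in these data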
# Ecoli viability = E. coli viability inhibition, counter-screen for RecBCD inhibitor project, absorbance, high throughput. shares compounds with phage Ecoli inh. absorbance (OD) growth. inhibition, % at 11.9 µM. 890 compounds, 29% hits. AID 651983, 2013; in the data active means inhibition above about 20%;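 further: E. coli strain V66 grown with compound alone and no phage infection; 0% = bacteria with DMSO vehicle only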
# AddAB phage OD = growth loss of phage-infected AddAB-carrying E. coli, confirmation, counter-screen for RecBCD inhibitor project, absorbance, E. coli V3065, T4 phage; 890 compounds, 45% hits; inhibition, % at 11.9 µM; shares compounds with phage Ecoli inh; E. coli expressing H. pylori AddAB + T4 phage, OD growth; gene 2 mutant T4, recBCD-deleted host;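 active means mean inhibition above the solvent-only control wells' mean plus 3 SD, cut at about 22% in these data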;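 further: higher means less bacterial growth from phage killing when AddAB is blocked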
# Active calls of the source: *; · = no result given.
SMILES,E coli growth-1,AddAB inh,E coli growth-2,phage Ecoli inh,Tat transport,AddAB conf,RecBCD counter,bact viab count,RecBCD conf,Ecoli viability,AddAB phage OD
CCN1C(=O)c2ccccc2S(=O)c2ccc(C(=O)N3CCOCC3)cc21 (stereo not drawn),0,0,0.67,0,0,·,·,·,·,·,·
N#Cc1ccc(NC(=O)Nc2ccc(Cl)cc2)cc1,15*,16*,0.49*,13*,6,16*,18*,16,14*,17,20
COc1ccc(NC(=O)c2cccc(Cn3cc(Br)c([N+](=O)[O-])n3)c2)c(C)c1,-2,2,0.64,2,-18,·,·,·,·,·,·
O=C1[C@H]2[C@@H](c3ccc(Cl)cc3)N3C(=O)N(c4cccc(Cl)c4)C(=O)[C@@]3(Cc3ccc(Cl)cc3)[C@H]2C(=O)N1C1CCCCC1,0,3,·,2,-3,·,·,·,·,·,·
S=C(NCCc1ccccc1)NC1CCCCCC1,3,2,0.65,2,-1,·,·,·,·,·,·
Oc1ccc(N=Nc2ccc3c(c2)OCCO3)c2ncccc12,9,13*,0.71,11*,-6,13*,9.6*,9,9,10,14
Fc1ccc(Nc2nnc(C(F)(F)F)s2)cc1Cl,16*,14*,0.44*,14*,-17,17*,19*,13,7,9,20
NC(=S)Cc1ccc(Cl)cc1Cl,3,1,0.65,5,-4,·,·,·,·,·,·
COc1ccc(S(=O)(=O)N2CCOC2CNC(=O)C(=O)NCCc2ccccc2)cc1OC (stereo not drawn),-2,-2,0.79,1,-9,·,·,·,·,·,·
CCOC(=O)c1ccc(-c2ccc(C3Nc4ccccc4C(=O)N3O)o2)cc1 (stereo not drawn),22*,21*,0.64,24*,1,20*,21*,18,16*,18,14
CN1CCN(c2ccc(-c3ccc4ccccc4n3)cc2)CC1,·,·,0.68,2,5,·,·,·,·,·,·
Cc1cc([N+](=O)[O-])ccc1-c1ccc(C2Nc3ccccc3C(=O)N2O)o1 (stereo not drawn),27*,31*,0.59,24*,6,22*,24*,19,18*,21*,21
CCNc1nc(NCc2ccccc2)nc(SCC(=O)Nc2ccccc2)n1,1,2,0.69,2,1,·,·,·,·,·,·
COC(=O)c1ccc(NC(=O)Nc2ccccc2F)cc1,-2,0,0.68,3,0,·,·,·,·,·,·
Cc1cc(NC(c2ccc(Cl)cc2)c2ccc3cccnc3c2O)no1 (stereo not drawn),33*,25*,0.69,23*,-1,25*,23*,21,14*,15,25*
O=C(O)C(Cc1c[nH]c2ccccc12)NS(=O)(=O)c1ccccc1 (stereo not drawn),0,1,0.64,-1,4,·,·,·,·,·,·
CCCCC(=O)NC(c1ccco1)c1cc(Cl)c2cccnc2c1O (stereo not drawn),24*,16*,0.71,21*,2,18*,18*,15,10,12,15
Nc1nc(=S)c2[nH]cnc2[nH]1,77*,92*,·,66*,-26,91*,60*,74*,57*,67*,84*
O=C1Nc2ccc3sc4ccccc4c3c2C1=O,1,5,0.68,4,22,·,·,·,·,·,·
CC(=O)c1cccc(NC(=O)c2ccc([N+](=O)[O-])o2)c1,83*,89*,0.44*,16*,0,101*,19*,71*,10,13,84*
COc1ccc(-c2oc3cc(OC(C)=O)cc(OC(C)=O)c3c(=O)c2OC)cc1,·,·,0.64,2,-3,·,·,·,·,·,·
Cc1ccc2c(-c3ccc([N+](=O)[O-])cc3)cc(=O)[nH]c2c1,-1,-1,0.71,-1,-4,·,·,·,·,·,·
CC(C)(C)N(NC(=O)c1ccccc1)C(=O)c1cccc(C(=O)N(NC(=O)c2ccccc2)C(C)(C)C)c1,2,-2,0.7,1,-5,·,·,·,·,·,·
O=C(NNC(=S)Nc1ccc(Cl)c(Cl)c1)c1ccccn1,17*,14*,0.57,17*,3,26*,17*,25*,14*,14,34*
COc1cc(OC)c(OC)cc1/C=N/Nc1ncnc2c1[nH]c1ccccc12,3,3,·,4,-7,·,·,·,·,·,·
SMILES,E coli growth-1,AddAB inh,E coli growth-2,phage Ecoli inh,Tat transport,AddAB conf,RecBCD counter,bact viab count,RecBCD conf,Ecoli viability,AddAB phage OD
Cc1c(C(=O)NNC(=O)c2ccccc2O)oc2ccc(Br)cc12,19*,21*,0.71,13*,-1,17*,17*,15,8,10,10
C=CC[n+]1c(/C=C2\C=Cc3cc(C)ccc3N2CC)ccc2ccccc21,22*,20*,0.53,12*,-9,66*,6.6*,24,3,2,36*
CC(C)C(=O)NC(c1ccc(Cl)cc1Cl)c1ccc2cccnc2c1O (stereo not drawn),29*,20*,0.65,19*,3,20*,20*,19,11*,13,22*
Cc1cc(OCC(=O)NCc2ccncc2)c2c(C)cc(=O)oc2c1,-1,4,0.67,2,-1,·,·,·,·,·,·
CCN(CC)c1ccc(/C=N/NC(=S)NCc2ccccc2)c(O)c1,15*,12*,·,14*,1,9,14*,16,9,9,20
O=C(NNC(=O)c1ccccc1O)c1cc2ccccc2o1,13*,20*,0.55,11*,3,10,11*,8,8,10,4
CCn1cc(C(=O)NCCc2ccc(Cl)cc2)c(=O)c2ccc(C)nc21,·,·,0.6,1,-14,·,·,·,·,·,·
